# An excerpt weighted towards active compounds, which were near 7.2% of everything screened.
# FMDV inh: blocks foot and mouth disease virus | AID 1159524 | hit rate 1.2% among 410,000 | FMDV antiviral cell-based qHTS | Potency, µM (titrated, usually from 57.9 µM), for the others: top-dose activity change, negative = inhibition, most hits filed as inhibitors; calls by dose curve; tested in HEK293T cells; also: read-out not given here; nearly all actives have a fitted effect of over 45% in size
# HCV inh: blocks hepatitis C virus; Huh7.5.1 HCVcc-Cre infection, luciferase reporter, 44 h; Potency, µM (titrated, usually from 41.8 µM), for inactives: top-dose activity change, negative = inhibition, usual class: inhibitors; hit rate 3.4% among 340,000; AID 651820
#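 Antiviral activity was scored by luciferase reporter output from cells infected with HCVcc-Cre (~0.5 moi) in presence of compound, 44 h infection period, cells seeded 1,000/well 4 h prior.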
# Marburg entry inh: blocks Marburg virus binding to or entry into cells; Marburg virus pseudotyped entry inhibition, cell reporter; Potency, µM (titrated, usually from 37.8 µM), for the others: at the top dose activity change, negative = inhibition, most hits filed as inhibitors; hit rate 1.8% among 300,000; calls by dose curve; tested in HEK293 cells
# Sm TGR inh: blocks Schistosoma mansoni thioredoxin glutathione reductase | Q962Y6 | purified TGR, DTNB reduction, TNB absorbance 405 nm | Potency, µM (doses to about 114 µM), without a hit: at the highest dose activity change, negative = inhibition, usual class: inhibitors | hit rate 3% among 360,000 | AID 485364; also: nearly all actives have a fitted effect of over 60% in size
#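 TGR 20 nM + NADPH 100 uM (dispensed conc.), cpd preinc 15 min RT; start with NADPH (500 uM addition) then DTNB (15 mM addition). Kinetic TNB absorbance, 405 nm filter. Four-parameter Hill fit across titration.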
# Lassa entry inh: inhibitors of Lassa virus binding or cell entry; Potency, µM (highest dose often 37.9 µM), for inactives: at the top dose activity change, negative = inhibition, hits mostly inhibitors; Lassa virus pseudotype entry inhibition, cell reporter; AID 540256; hit rate 1.2% among 300,000; calls by dose curve; tested in HEK293 cells; also: nearly all actives have a fitted effect of over 50% in size
# RE007 growth inh: less growth of the S. pombe RE007 Vpr strain. Potency, µM (series often up to 92.2 µM), inactives show at the top dose activity change, negative = less growth, hits mostly inhibitors. S. pombe RE007 Vpr strain, BacTiter-Glo ATP luminescence, 24 h. hit rate 0.21% among 360,000; active = well fitted falling curve with a large enough effect; inconclusive = small, poorly fitted or top-dose-only effect; inactive = no such curve, though single readings can be large or run the other way; also: nearly all actives have a fitted effect of over 50% in size
#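 Fission yeast strain RE007, carrying one chromosomally integrated HIV-1 vpr copy, was seeded at OD 0.01 in PMG+AL medium with 23 nL pinned compound. After 24 h at 30 °C and 99% humidity, viability was read by BacTiter-Glo luminescence.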
# An asterisk follows results filed as active; ? = inconclusive; · = no result shown; [ ] = remark or other dose. Unless noted, calls follow the shape of the dose curve; as a rule, active = well fitted curve in the direction sought with a large enough effect; inconclusive = small, poorly fitted or top-dose-only effect, or another doubt; inactive = no such curve, though single readings can be large; an effect the other way counts as inactive or inconclusive. % is scaled to controls: 0 for no effect and ±100 for the full control effect; potency is read from the fitted curve at half-maximal effect.
SMILES,FMDV inh,HCV inh,Marburg entry inh,Sm TGR inh,Lassa entry inh,RE007 growth inh
O=C1c2ccccc2C(=O)N1OS(=O)(=O)c1ccc(F)cc1,?,2%,·,0.71µM*,·,-7%
COc1ccc(OC)c(CNC(=O)CN2N=C(c3ccc(Cl)cc3)CCC2=O)c1,-12%,·,·,8%,?,·
CCOc1ccc(N2Cc3ccccc3C2)cc1,32%,-2%,?,56µM*,-1%,5%
O=C(CSc1nnc(COc2cccc3cccnc23)o1)c1ccc(F)cc1,·,10µM*,-24%,0%,?,-20%
CCOc1ccc(-c2cc(N)n(S(=O)(=O)c3ccc(OC)c(OC)c3)n2)cc1,-18%,22µM*,1%,8%,·,2%
O=C(Cc1c[nH]c2ccccc12)NNCc1ccc(N(CCCl)CCCl)cc1,-7%,?,1.6µM*,·,3.5µM*,1%
CCOc1ccccc1NC(=O)c1ccc2c(Cl)c3c(nc2c1)CCC3,29%,·,?,4%,19%[46.1 µM],·
Fc1ccc(-c2nc(Nc3ccc(F)c(Cl)c3)nc3c2COc2ccccc2-3)cc1,-6%,·,?,1%,?,·
O=C(/C=C/NCC(=O)c1ccccc1)c1ccc(Br)cc1,55%,8%,2%,20µM*,12%,-7%
CCn1c(C)c(C)c2cc(C(=O)NCCc3cc(OC)c(OC)c(OC)c3)ccc21,?,·,·,-8%,?,·
CCOP(=O)(Nc1ccc2c(c1)C(=NNC(N)=S)c1ccccc1-2)OCC,35µM*,11µM*,?,·,-20%,-27%
COc1ccc(C(=O)C(OC(=O)c2ccccc2)c2ccccc2)cc1 (stereo unspecified),79%,10%,?,16%,?,0%
O=C(c1ccccc1)C(CCC(CN1CCOCC1)C(=O)c1ccccc1)CN1CCOCC1 (stereo unspecified),25µM*,5.6µM*,?,8.9µM*,14µM*,5%
COc1cccc(CN(C)C(=O)CNC(=O)c2sc3ccccc3c2Cl)c1OC,40µM*,?,-9%,2%,?,4%
O=C(c1cccc(S(=O)(=O)N2CCc3ccccc32)c1)N1CCc2ccccc2C1,-22%,?,·,-5%,·,-4%
COc1cc(OC)cc(-c2c(-c3cccs3)c3cc(-c4ccc(OC)c(OC)c4)ccc3n2C)c1,-6%,?,·,-30%,·,-9%
COc1ccc(C(=O)/C=C/C(=O)N(CC(=O)NC2CCCCC2)Cc2ccccc2OC)c(O)c1,7.9µM*,?,?,1µM*,?,-3%
O=C(NCCCN1CCOCC1)c1ccc(Sc2cccc(Cl)c2)c([N+](=O)[O-])c1,?,11µM*,2%,-10%,?,34%
CC(C)c1ccc(NC(=O)C2(C)Cc3ccccc3C(=O)O2)cc1 (stereo unspecified),25%,·,22%[46.1 µM],-3%,2%[46.1 µM],·
CCOc1ccc(Nc2nc3cc(S(=O)(=O)N(CC)CC)ccc3o2)cc1,-20%,10µM*,?,7%,?,-8%
CCOC(=O)c1c(C)[nH]c(C(=O)OC)c1CCC(=O)OC,-18%,10%,12%,-5%,2%,-2%
COc1ccc(NS(=O)(=O)c2ccc3nc(COc4ccc(C#N)cc4)[nH]c3c2)cc1,-17%,13µM*,-31%,-16%,-8%,3%
O=C(OCn1ncc(Br)c(Br)c1=O)c1ccccc1Cl,14µM*,?,10µM*,1.3µM*,11µM*,6.3µM*
COc1cccc(CNC(=O)c2c(OC)cc(=O)n3c2CCN(C(=O)C2=C(C)OCCO2)CC3)c1,31%,·,·,·,·,·
COc1ccc(Cl)cc1NC(=O)C1CCCN(c2ncnc3onc(C)c23)C1 (stereo unspecified),?,·,·,7%,-16%[46.1 µM],·
SMILES,FMDV inh,HCV inh,Marburg entry inh,Sm TGR inh,Lassa entry inh,RE007 growth inh
O=C(Nc1nc(-c2ccccn2)cs1)c1ccco1,12%,?,?,32µM*,?,?
O=C(/C=C/c1ccccc1)Nc1nc2n(n1)C(c1ccc(Cl)cc1)C=C(c1ccccc1)N2 (stereo unspecified),-20%,·,10%[46.1 µM],0%,1%[46.1 µM],·
COc1ccc(NC(=O)CC2C(=O)N(c3cccc(OC)c3)C(=O)N2Cc2ccc3c(c2)OCO3)cc1 (stereo unspecified),15%,·,-27%[46.1 µM],-6%,?,·
CCOC(=O)C1(C(=O)OCC)Cc2ccc(C(C)=O)cc2C1,·,·,-20%[14.2 µM],·,?,·
CC(=O)Cc1nsc(Nc2cccc(C)c2)n1,23%,13%,?,-4%,11%,-13%
O=C1N=C(N2CCC(Cc3ccccc3)CC2)S/C1=C/c1cn[nH]c1-c1ccccc1,?,?,10µM*,-29%,?,1%
C[C@@H](N)C1CCC(C(=O)Nc2ccncc2)CC1 (stereo partly specified),-10%[97.4 µM],·,?,·,16%,·
c1ccc(N2CCN(c3nnc(Cc4cccnc4)c4ccccc34)CC2)nc1,10µM*,?,17%,6%,0%,2%
COCCn1c(SCCOc2ccccc2)nc2ccccc2c1=O,25µM*,?,?,-1%,-8%,31%
Oc1c(C(c2cccs2)N2CCN(c3ccccc3)CC2)ccc2cccnc12 (stereo unspecified),·,·,·,0.71µM*,·,·
Nc1cc(-c2ccc(Br)cc2)nn1S(=O)(=O)c1ccccc1,?,6%,-1%,-14%,1%,-8%
COc1ccc(C(=O)N2CCC3(CCCN(Cc4cc(C(F)(F)F)cc(C(F)(F)F)c4)C3)CC2)cc1,-7%,·,·,·,·,·
CC(C)C1Oc2ccccc2N(CC(=O)N(Cc2ccncc2)Cc2ccco2)C1=O (stereo unspecified),-13%,1%,-8%,32µM*,-2%,-10%
Cc1ccc2cc3cc(C(=O)N(C)c4ccccc4C)oc3nc2c1,0%,·,?,1%,-13%[46.1 µM],·
COc1cccc(/C=C/c2nc(C#N)c(N3CCCCC3)o2)c1,0%,·,1%[46.1 µM],2%,-18%[46.1 µM],·
Cc1ccc(-n2ncc3c(Nc4ccc5c(c4)OCCO5)ncnc32)cc1C,-7%,·,·,4%,10%[46.1 µM],·
CN(C)C1(c2nnnn2-c2ccc(Cl)cc2)CCCCC1,-19%,14%,·,0%,·,-18%
Cc1ccc(CNC(=O)Nc2ccccc2)n1C,22%,-29%,9%[46.1 µM],28µM*,19%[46.1 µM],-2%
COc1ccccc1C1CN(Cc2cccc3nccnc23)Cc2ccccc2O1 (stereo unspecified),-8%,·,·,·,·,·
